Source: PubChem BioAssay AID1159580 (chemical genetic matrix, 2015)
Several values for one entry are separate records, joined by “and”; a condition that tells them apart may be missing. Identical values can stand only once. Hit rate of the full screen: of about 5,500 compounds, about 2,000 (36%) were called active. About 18% were inconclusive and are not listed. Rule as the data show it: active = normalized growth mostly below about 0.91 (no sharp cut-off); inconclusive = no clear call, values can overlap the other calls; inactive = mostly above about 0.92. The list shows a part of the results.

Assay: chemical genetic growth profiling, strain panel (AID 1159580);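 also: tested at 20 µM; growth read once vehicle control cultures reached saturation at 30 °C; 1 = growth at the plate median or of vehicle wells; lower values mean less growth of the strain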
Conditions: S. cerevisiae deletion strains, growth OD

Measured: normalized growth

CN1C(C(=O)Nc2ccccn2)=C(O)c2ccccc2S1(=O)=O
inactive: locus YAL013W, strain DEP1, active compounds read low 0.977 and 0.995 | locus YAL021C, strain ccr4, active compounds read low 0.977 | locus YAL026C, strain drs2, active compounds read low 0.964 | locus YAL030W, strain snc1, active compounds read low 0.944 | locus YAL040C, strain CLN3, active compounds read low 1 | locus YBL061C, strain skt5, active compounds read low 0.966 | locus YBR009C, strain hhf1, active compounds read low 0.932 | locus YBR021W, strain FUR4, active compounds read low 0.994 | locus YBR023C, strain chs3, active compounds read low 0.982 | locus YBR171W, strain sec66, active compounds read low 0.922 | locus YBR229C, strain ROT2, active compounds read low 0.965 | locus YBR231C, strain swc5, active compounds read low 0.953 | locus YBR279W, strain paf1, active compounds read low 0.979 | locus YCL011C, strain gbp2, active compounds read low 0.956 | locus YCL016C, strain dcc1, active compounds read low 0.969 | locus YCL029C, strain bik1, active compounds read low 0.955 | locus YCL061C, strain MRC1 (second series), active compounds read low 0.997 | locus YCL069W, strain vba3, active compounds read low 0.961 | locus YCR088W, strain abp1, active compounds read low 0.968 | locus YDL005C, strain med2, active compounds read low 0.964 | locus YDL035C, strain GPR1, active compounds read low 1.01 | locus YDL040C, strain nat1, active compounds read low 0.966 | locus YDL074C, strain BRE1, active compounds read low 0.992 | locus YDL101C, strain DUN1, active compounds read low 0.997 | locus YDL134C, strain PPH21, active compounds read low 0.98 | locus YDL185W, strain tfp1, active compounds read low 0.922 | locus YDL192W, strain arf1, active compounds read low 0.966 | locus YDR001C, strain nth1, active compounds read low 0.956 | locus YDR069C, strain doa4, active compounds read low 0.984 | locus YDR101C, strain arx1, active compounds read low 0.966 | locus YDR137W, strain rgp1, active compounds read low 0.918 | locus YDR150W, strain NUM1, active compounds read low 0.971 | locus YDR159W, strain sac3, active compounds read low 0.966 | locus YDR162C, strain NBP2, active compounds read low 0.991 | locus YDR195W, strain ref2 0.962 | locus YDR297W, strain sur2, active compounds read low 0.945 | locus YDR318W, strain mcm21, active compounds read low 0.944 | locus YDR334W, strain swr1, active compounds read low 0.974 | locus YDR335W, strain msn5, active compounds read low 0.97 | locus YDR363W, strain ESC2, active compounds read low 1.02 | locus YDR388W, active compounds read low 0.953 | locus YDR502C, strain sam2, active compounds read low 0.957 | locus YEL003W, strain gim4, active compounds read low 0.946 | locus YEL037C, strain rad23, active compounds read low 0.976 | locus YEL061C, strain CIN8 (second series), active compounds read low 0.978 | locus YEL061C, strain CIN8, active compounds read low 0.977 | locus YER002W, strain NOP16, active compounds read low 0.979 | locus YER015W, strain faa2, active compounds read low 0.961 | locus YER016W, strain bim1, active compounds read low 0.976 | locus YER110C, active compounds read low 0.97 | locus YER111C, strain swi4, active compounds read low 0.958 | locus YER155C, strain BEM2 (second series), active compounds read low 0.882 | locus YER155C, strain BEM2, active compounds read low 0.962 | locus YER167W, strain BCK2, active compounds read low 0.968 | locus YFR010W, strain ubp6, active compounds read low 0.971 | locus YGL078C, strain dbp3, active compounds read low 0.959 | locus YGL086W, strain mad1, active compounds read low 0.95 | locus YGL167C, strain pmr1, active compounds read low 0.937 | locus YGL173C, strain kem1, active compounds read low 0.957 | locus YGL227W, strain vid30, active compounds read low 0.964 | locus YGL240W, strain doc1, active compounds read low 0.949 | locus YGL248W, strain PDE1, active compounds read low 0.984 | locus YGL253W, strain hxk2, active compounds read low 0.961 | locus YGR078C, strain PAC10, active compounds read low 0.975 | locus YGR135W, strain pre9, active compounds read low 0.958 | locus YGR229C, strain SMI1, active compounds read low 0.98 and 1.02 | locus YGR252W, strain gcn5, active compounds read low 0.99 | locus YHR013C, strain ard1, active compounds read low 0.91 | locus YHR027C, strain rpn1, active compounds read low 0.982 | locus YHR030C, strain SLT2, active compounds read low 0.972 and 0.968 | locus YHR079C, strain IRE1 (second series), active compounds read low 0.96 | locus YHR079C, strain IRE1, active compounds read low 0.947 | locus YHR094C, strain hxt1, active compounds read low 0.956 | locus YHR129C, strain ARP1, active compounds read low 0.97 | locus YHR142W, strain chs7, active compounds read low 0.951 | locus YHR200W, strain rpn10, active compounds read low 0.972 | locus YIL066C, strain RNR3, active compounds read low 0.99 | locus YIL073C, strain SPO22, active compounds read low 0.985 | locus YIL125W, strain kgd1, active compounds read low 0.946 | locus YIR030C, strain dcg1, active compounds read low 0.959 | locus YJL092W, strain hpr5, active compounds read low 0.962 | locus YJL095W, strain BCK1 (second series), active compounds read low 0.951 | locus YJL095W, strain BCK1, active compounds read low 0.971 and 0.957 | locus YJL115W, strain asf1, active compounds read low 0.985 | locus YJL134W, strain LCB3, active compounds read low 0.967 | locus YJL154C, strain vps35, active compounds read low 0.962 | locus YJL164C, strain tpk1, active compounds read low 0.951 | locus YJL168C, strain set2, active compounds read low 0.938 | locus YJL187C, strain SWE1 (second series), active compounds read low 0.999 | locus YJR043C, strain POL32, active compounds read low 0.995 | locus YJR066W, strain TOR1, active compounds read low 0.918 | locus YJR075W, strain HOC1, active compounds read low 0.991 and 1
active: locus YDR392W, strain spt3, active compounds read low 0.539 | locus YJL129C, strain trk1, active compounds read low 0.679 | locus YJL166W, strain qcr8, active compounds read low 0.898
